{"source": "PubChem BioAssay (NCATS)", "note": "Inconclusive results are not listed. A number with no mark means an inactive call. Active and inactive are the calls of the source. Calls follow the shape of the dose curve; as a rule, active = well fitted inhibition curve with a large enough effect; inconclusive = small, poorly fitted or top-dose-only effect; inactive = flat fitted curve, though single readings scatter. Potency is read from the fitted curve at half-maximal effect."}
{"system": "CP201", "experiment": "qHTS profiling for inhibitors of Plasmodium falciparum proliferation (AID 504749); also: nearly all actives have a fitted effect of over 60% in size;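 as to activity, negative = inhibition: 0% = DMSO vehicle and full inhibition = artemisinin control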", "details": "P. falciparum in erythrocytes, SYBR Green DNA, 72 h; series mostly up to 28.7 µM; activity, negative = inhibition: at the top concentration", "summary_of_the_method": "(§1)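 P. falciparum-infected erythrocytes (0.3% parasitemia, 2.5% hematocrit) incubated with compound 72 h at 37 C, 5% CO2. Parasite DNA detected by SYBR Green after lysis, overnight at room temperature; normalised to 0.29 uM artemisinin and DMSO.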", "units": {"activity, negative = inhibition": "%"}}
{"smiles": "Cc1cc(-c2ccc(N=Nc3c(S(=O)(=O)O)cc4cc(S(=O)(=O)O)cc(N)c4c3O)c(C)c2)ccc1N=Nc1c(S(=O)(=O)O)cc2cc(S(=O)(=O)O)cc(N)c2c1O", "activity, negative = inhibition": -7.98}
{"smiles": "CCOC(=O)Cc1ccc(-c2ccccc2)cc1", "activity, negative = inhibition": -4.25}
{"smiles": "CNC(=O)[C@H](Cc1c[nH]c2ccccc12)NC(=O)[C@@H](CC(=O)NO)CC(C)C", "activity, negative = inhibition": -19.6}
{"smiles": "O=c1n(CC2CO2)c(=O)n(CC2CO2)c(=O)n1CC1CO1", "note": "(configuration not stated)", "activity, negative = inhibition": -12.1}
{"smiles": "C[C@H](CCC(=O)O)[C@H]1CC[C@H]2[C@@H]3CC[C@@H]4C[C@H](O)CC[C@]4(C)[C@H]3C[C@H](O)[C@]12C", "activity, negative = inhibition": -7.12}
{"smiles": "CNC(=O)c1c(I)c(C(=O)NCC(=O)Nc2c(I)c(C(=O)O)c(I)c(C(=O)NCCO)c2I)c(I)c(N(C)C(C)=O)c1I", "activity, negative = inhibition": 1.71}
{"smiles": "S=C1SCN(Cc2ccccc2)CN1Cc1ccccc1", "activity, negative = inhibition": -7.76}
{"smiles": "Nc1ccc(N=Nc2ccccc2)c(N)n1", "activity, negative = inhibition": -1.74}
{"smiles": "O=P(O)(O)OP(=O)(O)O", "activity, negative = inhibition": -8.49}
{"smiles": "OC/C=C/c1ccccc1", "activity, negative = inhibition": 0.41}
{"smiles": "CN1CCCC(CN2c3ccccc3Sc3ccccc32)C1", "note": "(configuration not stated)", "activity, negative = inhibition": -10.3}
{"smiles": "O=C1c2ccccc2C(=O)C1c1ccc(Cl)cc1", "activity, negative = inhibition": -3.5}
{"smiles": "CC(=O)Oc1cccc2c1C(=O)c1c(OC(C)=O)cc(C(=O)O)cc1C2=O", "activity, negative = inhibition": 0.786}
{"smiles": "CC[C@H]1OC(=O)[C@H](C)[C@@H](O[C@H]2C[C@@](C)(OC)[C@@H](O)[C@H](C)O2)C(C)[C@@H](O[C@@H]2O[C@H](C)C[C@H](N(C)C)[C@@H]2O)[C@](C)(OC)C[C@@H](C)C(=O)[C@H](C)[C@@H](O)[C@]1(C)O", "note": "(some centres not stated)", "activity, negative = inhibition": -11}
{"smiles": "CCCCCCCCCCCCCCCCCC[N+](C)(C)CCC[Si](OC)(OC)OC", "activity, negative = inhibition": 2.15}
{"smiles": "CCN(CC)CCC(=O)N1c2ccccc2Sc2ccc(Cl)cc21", "activity, negative = inhibition": -22}
{"smiles": "CC(=O)Nc1ccc(NC(=S)NC(=O)c2ccc(C(C)(C)C)cc2)cc1", "activity, negative = inhibition": -2.71}
{"smiles": "CC(=O)Nc1c(I)c(C(=O)O)c(I)c(N(C)C(C)=O)c1I", "activity, negative = inhibition": -8.28}
{"smiles": "c1ccc2c(c1)Sc1ccccc1N2CCN1CCCC1", "Potency": "13.5 µM (active)"}
{"smiles": "NC(N)=NCC1COc2ccccc2O1", "note": "(configuration not stated)", "activity, negative = inhibition": -13.7}
{"smiles": "CN(C)C(=O)CCSC(SCCC(=O)O)c1cccc(/C=C/c2ccc3ccc(Cl)cc3n2)c1", "note": "(configuration not stated)", "activity, negative = inhibition": -11.4}
{"smiles": "O=C1c2ccccc2CN2C(=O)c3ccccc3CN12", "activity, negative = inhibition": 2.74}
{"smiles": "Cn1c(=O)c2c(ncn2CCOC(=O)C(C)(C)Oc2ccc(Cl)cc2)n(C)c1=O", "activity, negative = inhibition": -9.5}
{"smiles": "CC(C)CCCCCCc1ccc(O)cc1", "activity, negative = inhibition": -6.89}
{"smiles": "N[C@@H](Cc1cc(I)c(Oc2ccc(O)c(I)c2)c(I)c1)C(=O)O", "activity, negative = inhibition": -2.31}
{"smiles": "O=C(Nc1ccc(O)cc1)c1ccccc1O", "activity, negative = inhibition": -4.32}
{"smiles": "C#C[C@]1(O)CC[C@@H]2[C@H]3CCC4=CC(=O)CC[C@H]4[C@H]3C(=C)C[C@@]21CC", "Potency": "0.478 µM (active)"}
{"smiles": "Cn1c(O)c(N=NC(N)=S)c2ccccc21", "activity, negative = inhibition": -3.16}
{"smiles": "OCc1ccccc1", "activity, negative = inhibition": -1.47}
{"smiles": "COc1ccc2nc(NC(=O)Nc3ccccc3)sc2c1", "activity, negative = inhibition": -6.29}
{"smiles": "O=C(OCc1ccccc1)c1cccnc1", "activity, negative = inhibition": -6.75}
{"system": "CP203", "experiment": "qHTS profiling for inhibitors of Plasmodium falciparum proliferation (AID 504749); also: nearly all actives have a fitted effect of over 60% in size;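 as to activity, negative = inhibition: 0% = DMSO vehicle and full inhibition = artemisinin control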", "details": "P. falciparum in erythrocytes, SYBR Green DNA, 72 h; series mostly up to 28.7 µM; activity, negative = inhibition: at the top concentration", "summary_of_the_method": "as §1", "units": {"activity, negative = inhibition": "%"}}
{"smiles": "Cc1cc(-c2ccc(N=Nc3c(S(=O)(=O)O)cc4cc(S(=O)(=O)O)cc(N)c4c3O)c(C)c2)ccc1N=Nc1c(S(=O)(=O)O)cc2cc(S(=O)(=O)O)cc(N)c2c1O", "activity, negative = inhibition": -18.6}
{"smiles": "CCOC(=O)Cc1ccc(-c2ccccc2)cc1", "activity, negative = inhibition": 3.35}
{"smiles": "C[C@H](CCC(=O)O)[C@H]1CC[C@H]2[C@@H]3CC[C@@H]4C[C@H](O)CC[C@]4(C)[C@H]3C[C@H](O)[C@]12C", "activity, negative = inhibition": -1.22}
{"smiles": "CNC(=O)c1c(I)c(C(=O)NCC(=O)Nc2c(I)c(C(=O)O)c(I)c(C(=O)NCCO)c2I)c(I)c(N(C)C(C)=O)c1I", "activity, negative = inhibition": -4.36}
{"smiles": "Nc1ccc(N=Nc2ccccc2)c(N)n1", "activity, negative = inhibition": 0.216}
{"smiles": "O=P(O)(O)OP(=O)(O)O", "activity, negative = inhibition": -14.5}
{"smiles": "OC/C=C/c1ccccc1", "activity, negative = inhibition": -0.162}
{"smiles": "O=C1c2ccccc2C(=O)C1c1ccc(Cl)cc1", "activity, negative = inhibition": 7.34}
{"smiles": "CC(=O)Oc1cccc2c1C(=O)c1c(OC(C)=O)cc(C(=O)O)cc1C2=O", "activity, negative = inhibition": -7.55}
{"smiles": "CC[C@H]1OC(=O)[C@H](C)[C@@H](O[C@H]2C[C@@](C)(OC)[C@@H](O)[C@H](C)O2)C(C)[C@@H](O[C@@H]2O[C@H](C)C[C@H](N(C)C)[C@@H]2O)[C@](C)(OC)C[C@@H](C)C(=O)[C@H](C)[C@@H](O)[C@]1(C)O", "note": "(some centres not stated)", "activity, negative = inhibition": -14.7}
{"smiles": "CCCCCCCCCCCCCCCCCC[N+](C)(C)CCC[Si](OC)(OC)OC", "activity, negative = inhibition": -4.45}
{"smiles": "CC(=O)Nc1c(I)c(C(=O)O)c(I)c(N(C)C(C)=O)c1I", "activity, negative = inhibition": -13.3}
{"smiles": "NC(N)=NCC1COc2ccccc2O1", "note": "(configuration not stated)", "activity, negative = inhibition": -10.4}
{"smiles": "CN(C)C(=O)CCSC(SCCC(=O)O)c1cccc(/C=C/c2ccc3ccc(Cl)cc3n2)c1", "note": "(configuration not stated)", "activity, negative = inhibition": -21}
{"smiles": "O=C1c2ccccc2CN2C(=O)c3ccccc3CN12", "activity, negative = inhibition": -3.16}
{"smiles": "CC(C)CCCCCCc1ccc(O)cc1", "activity, negative = inhibition": -14.8}
{"smiles": "O=C(OCc1ccccc1)c1cccnc1", "activity, negative = inhibition": -3.04}
{"system": "CP211", "experiment": "qHTS profiling for inhibitors of Plasmodium falciparum proliferation (AID 504749); also: nearly all actives have a fitted effect of over 60% in size;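 as to activity, negative = inhibition: 0% = DMSO vehicle and full inhibition = artemisinin control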", "details": "P. falciparum in erythrocytes, SYBR Green DNA, 72 h; series mostly up to 28.7 µM; activity, negative = inhibition: at the top concentration", "summary_of_the_method": "as §1", "units": {"activity, negative = inhibition": "%"}}
{"smiles": "Cc1cc(-c2ccc(N=Nc3c(S(=O)(=O)O)cc4cc(S(=O)(=O)O)cc(N)c4c3O)c(C)c2)ccc1N=Nc1c(S(=O)(=O)O)cc2cc(S(=O)(=O)O)cc(N)c2c1O", "activity, negative = inhibition": -12}
{"smiles": "CCOC(=O)Cc1ccc(-c2ccccc2)cc1", "activity, negative = inhibition": -1.14}
{"smiles": "O=c1n(CC2CO2)c(=O)n(CC2CO2)c(=O)n1CC1CO1", "note": "(configuration not stated)", "activity, negative = inhibition": -23.8}
{"smiles": "C[C@H](CCC(=O)O)[C@H]1CC[C@H]2[C@@H]3CC[C@@H]4C[C@H](O)CC[C@]4(C)[C@H]3C[C@H](O)[C@]12C", "activity, negative = inhibition": 0.0575}
{"smiles": "CNC(=O)c1c(I)c(C(=O)NCC(=O)Nc2c(I)c(C(=O)O)c(I)c(C(=O)NCCO)c2I)c(I)c(N(C)C(C)=O)c1I", "activity, negative = inhibition": 0.0636}
{"smiles": "S=C1SCN(Cc2ccccc2)CN1Cc1ccccc1", "activity, negative = inhibition": -1.21}
{"smiles": "Nc1ccc(N=Nc2ccccc2)c(N)n1", "activity, negative = inhibition": -2.74}
{"smiles": "O=P(O)(O)OP(=O)(O)O", "activity, negative = inhibition": -1.37}
{"smiles": "OC/C=C/c1ccccc1", "activity, negative = inhibition": -3.98}
{"smiles": "O=C1c2ccccc2C(=O)C1c1ccc(Cl)cc1", "activity, negative = inhibition": -14.4}
{"smiles": "CCCCCCCCCCCCCCCCCC[N+](C)(C)CCC[Si](OC)(OC)OC", "activity, negative = inhibition": -0.811}
{"smiles": "CC(=O)Nc1ccc(NC(=S)NC(=O)c2ccc(C(C)(C)C)cc2)cc1", "activity, negative = inhibition": -0.926}
{"smiles": "CC(=O)Nc1c(I)c(C(=O)O)c(I)c(N(C)C(C)=O)c1I", "activity, negative = inhibition": -18}
{"smiles": "c1ccc2c(c1)Sc1ccccc1N2CCN1CCCC1", "Potency": "13.5 µM (active)"}
{"smiles": "CN(C)C(=O)CCSC(SCCC(=O)O)c1cccc(/C=C/c2ccc3ccc(Cl)cc3n2)c1", "note": "(configuration not stated)", "activity, negative = inhibition": -11.5}
{"smiles": "O=C1c2ccccc2CN2C(=O)c3ccccc3CN12", "activity, negative = inhibition": -0.276}
{"smiles": "Cn1c(=O)c2c(ncn2CCOC(=O)C(C)(C)Oc2ccc(Cl)cc2)n(C)c1=O", "activity, negative = inhibition": 5.16}
{"smiles": "CC(C)CCCCCCc1ccc(O)cc1", "activity, negative = inhibition": -6.56}
{"smiles": "N[C@@H](Cc1cc(I)c(Oc2ccc(O)c(I)c2)c(I)c1)C(=O)O", "activity, negative = inhibition": -13.7}
{"smiles": "O=C(Nc1ccc(O)cc1)c1ccccc1O", "activity, negative = inhibition": 7.47}
{"smiles": "C#C[C@]1(O)CC[C@@H]2[C@H]3CCC4=CC(=O)CC[C@H]4[C@H]3C(=C)C[C@@]21CC", "Potency": "0.478 µM (active)"}
{"smiles": "Cn1c(O)c(N=NC(N)=S)c2ccccc21", "activity, negative = inhibition": -9.62}
{"smiles": "OCc1ccccc1", "activity, negative = inhibition": -0.22}
{"smiles": "O=C(OCc1ccccc1)c1cccnc1", "activity, negative = inhibition": -4.25}
